These results are taken from PubChem BioAssay (NCATS).

SMILES strings stand for the structures. Records with an inconclusive call do not appear. A call without a number means that no potency is given here. Active and inactive are the calls of the source. Calls follow the shape of the dose curve; as a rule, active = well fitted inhibition curve with a large enough effect; inconclusive = small, poorly fitted or top-dose-only effect; inactive = flat fitted curve, though single readings scatter.

This assay deals with Calcium and integrin-binding protein 1 (Homo sapiens) (UniProt Q99828). Kind of assay: Primary qHTS for Identification of Calcium Integrin Binding Protein 1 (CIB1) Competitor (AID 1508620). Also: top concentration of the series differs between compounds. Conditions: CIB1-GST / FITC-alphaIIb peptide fluorescence polarization; series mostly up to 114 µM. In a few lines: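 Fluorescence polarization competition: GST-tagged CIB1 (1 uM final) preincubated with compound 15 min at room temperature, then FITC-labelled alphaIIb peptide (100 nM final) added. After 15 min at room temperature, polarization read at Ex 480/Em 540.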
Chain of Calcium and integrin-binding protein 1 (Homo sapiens) (Q99828 whole entry, looked up): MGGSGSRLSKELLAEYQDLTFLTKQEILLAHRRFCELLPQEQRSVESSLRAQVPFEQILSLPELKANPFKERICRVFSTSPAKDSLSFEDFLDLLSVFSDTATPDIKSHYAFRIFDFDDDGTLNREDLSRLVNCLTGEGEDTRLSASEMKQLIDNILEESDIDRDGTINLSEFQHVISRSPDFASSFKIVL
For orientation: qHTS replaces the single test concentration by a dilution series.
`COc1ccc(C2c3c(nc(C)[nH]c3=O)Oc3ccc4ccccc4c32)cc1OC` (stereo not given): the Potency result is “inactive”.
Regarding `Cc1cc2c(s1)c1cnn(Cc3cc(Cl)ccc3F)c(=O)c1n2C`, the Potency entry was “inactive”.
In the case of `N#Cc1c(-c2ccc(C(=O)c3ccc(O)cc3)cc2)no[n+]1[O-]`, the Potency result was “inactive”.
As to `CCOC(=O)c1c(/C=N/Nc2ccccc2)c2sc(C)cc2n1C`, the Potency result was “inactive”.
`CC(=O)c1ccc(N2CCN(S(=O)(=O)c3ccc(N4CCCC4=O)cc3)CC2)cc1`: the Potency result is “inactive”.
For `CCc1ccccc1C(=O)N1CCc2cc(-c3nc(NC(=O)Cc4ccc5c(c4)OCO5)sc3C)ccc21`, the Potency result is “inactive”.
Under `Cc1cc2c(s1)c1cnn(Cc3c(F)c(F)cc(F)c3F)c(=O)c1n2C` stands “inactive”; under `FC(F)(F)c1cc(-c2ccc(CNc3nc(C4CCCC4)nc4ccccc34)cc2)ccn1`, “inactive”.
In the case of `Cc1cc(C)c(S(=O)(=O)Nc2cccc3cccnc23)c(C)c1`, the Potency entry was “inactive”.
Regarding `NC(=O)C1CCN(c2ncc(Br)cn2)CC1`, the Potency entry was “inactive”.
With `OCc1ccnc(NC(=S)N2CCN(c3cccc(C(F)(F)F)c3)CC2)c1`, the Potency entry is “inactive”.
Turning to `O=C(/C=C/c1ccc(Cl)cc1)Nc1cccc([S+](=O)([O-])Nc2ccccc2F)c1`, the Potency result is “inactive”.
Regarding `CC(=O)C1CCN(c2ncc(-c3cccc(N(C)C)c3)s2)CC1`, the Potency result is “inactive”.
Under `O=C(NCc1cccnc1)C1CCN(S(=O)(=O)c2cccs2)CC1` stands “inactive”.
With `O=C(Nc1ccc(-c2nc3ccccc3[nH]2)cc1)c1ccncc1`, the Potency result was “inactive”.
On to `CC(C)(C)OC(=O)NCc1nnc(-c2cc3ccccc3[nH]2)o1`, for which the Potency entry is “inactive”.
For `Cc1cnc(-c2ccccc2C(C)C)nc1NCC1CCN(C)CC1`, the Potency result is “inactive”.
As to `COc1ccc(NC(=O)c2cnn3c(C)cc(C)nc23)cc1`, the Potency result was “inactive”.
With `COc1ccc(C2Nc3ccccc3C(=O)N2Cc2cccnc2)cc1COc1c(C)cccc1C` (stereo not given), the Potency entry is “inactive”.
Take `Fc1ccccc1-c1nc(NCc2ccc(-c3cccnc3)cc2)c2ccccc2n1`: the Potency entry is “inactive”.
As for `O=C(Cn1nc(-c2ccncc2)ccc1=O)NCCc1ccccc1`, the Potency entry is “inactive”.
Under `CC(=O)c1ccc(N2CCN(S(=O)(=O)c3ccc4c(c3)OCC(=O)N4)CC2)cc1` stands “inactive”; under `CC(=O)Nc1sc2c(c1-c1ccc(N3CCN(C(C)=O)CC3)nc1)CCNC2`, “inactive”; under `Cc1ccc(-c2nn3c(C)nnc3s2)cc1NCc1ccc(-c2cccc(Cl)c2)o1`, “inactive”.
For the compound `Cc1noc(C)c1-c1ccc2ncnc(NCc3cc(F)cc(F)c3)c2c1`, the Potency entry is “inactive”.
`O=C(OCC#CCSc1nnc(-c2cccc3ccccc23)o1)c1sccc1Cl`: the Potency result was “inactive”.
Consider `N#Cc1ccc(NC(=O)Nc2nnc(-c3ccncc3)s2)cc1`, for which the Potency result was “inactive”.
For `FC(F)(F)c1ccccc1-c1nc(NCc2ccc(-c3cccc(Cl)c3)cc2)c2ccccc2n1`, the Potency entry is “inactive”.
On to `Cc1ccc(CNc2ncnc3cc(-c4ccc5c(c4)OCO5)ccc23)o1`, for which the Potency entry was “inactive”.
`NC(=O)C1CCN(c2nc(-c3ccc4c(c3)OCCCO4)cs2)CC1`: the Potency result is “inactive”.
Under `COc1ccccc1-c1nc(NCc2ccc(-c3cccnc3)cc2)c2ccccc2n1` stands “inactive”; under `O=C1CCCC2=C1C(c1[nH]ncc1Cl)N=C(c1nc3ccccc3o1)N2` (stereo not given), “inactive”.
Under `N#Cc1ccc(-c2ccc(CNc3ccc(N4CCOCC4)cc3)o2)cc1` stands “inactive”; under `COc1cc(NC(=S)N2CCN(c3cccc(C(F)(F)F)c3)CC2)nc2ccccc12`, “inactive”; under `O=S(=O)(c1ccccc1)N1CCN(c2nc(-c3ccc(Br)cc3)cs2)CC1`, “inactive”.
For `Cc1ccc(OCCn2c(CCNC(=O)c3ccc[nH]3)nc3ccccc32)cc1`, the Potency entry is “inactive”.
Turning to `CCN1CCN(C(=O)CCN(CC(C)C)c2nc(-c3cccs3)nc3ccccc23)CC1`, the Potency result was “inactive”.
As to `Cc1cc2c(s1)c1cnn(Cc3cccc(Cl)c3F)c(=O)c1n2C`, the Potency entry is “inactive”.
For `COc1ccc(C2=Nn3c(nnc3-c3ccccc3C)SC2)cc1`, the Potency entry is “inactive”.
`Fc1cc(Nc2nc(-c3ccncc3)nc3ccccc23)ccc1-c1cc(F)c(F)c(F)c1`: the Potency entry is “inactive”.
